Screens from PubChem.
HSD17B inh: blocks hydroxysteroid 17-beta dehydrogenase activity | recombinant HSD17B10, NADH fluorescence kinetic | AID 893 | 7.6% of 75,000 active | Potency, µM (top dose mostly 57.1 µM), for inactives: at the top dose activity change, negative = inhibition, most hits filed as inhibitors | Q99714;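 note: the protocol describes HADH2 (HSD17B10) and not the HSD17B4 of the title; potency is the fitted concentration of half-maximal effect; % is set by controls: 0 for no effect and ±100 for the full control effect; nearly all actives have a fitted effect of over 70% in size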
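His-tagged E. coli-expressed HADH2 at 20 nM in 100 mM Tris-HCl pH 9.0 with 0.01 % Tween-20, preincubated 15 min with compound at room temperature. Reaction with 1 mM NAD+ and 90 uM beta-hydroxybutyryl coenzyme A; NADH fluorescence (360/450 nm) read kinetically over 4 min, last minus first point.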
4MU fluor: 4-MU region autofluorescence; max dye-equivalent concentration, M; 11% of 59,000 active; compound autofluorescence, 340/450 nm, 4-MU equivalents; stronger effect = higher value; AID 589; in the data active = max dye-equivalent concentration above about 10 nM; inconclusive = mostly about 1.1 nM to 9.6 nM
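Compounds in 100 mM Tris, pH 8.0, sat 15 min at room temperature before fluorescence was read at 340 nm excitation/450 nm emission; a per-plate six-point 4-MU standard curve converted signals to dye-equivalent concentration at each compound concentration.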
HADH2 inhib: inhibitors of human HADH2 dehydrogenase; recombinant HADH2, NADH fluorescence, beta-hydroxybutyryl-CoA; Potency, µM (highest dose often 57.1 µM), for inactives: at the highest dose activity change, negative = inhibition, actives largely listed as inhibitors; 3.4% of 73,000 active; AID 886; note: potency is the fitted concentration of half-maximal effect; % is set by controls: 0 for no effect and ±100 for the full control effect; nearly all actives have a fitted effect of over 60% in size
Target sequence (Q99714 whole entry, looked up, one chain of several): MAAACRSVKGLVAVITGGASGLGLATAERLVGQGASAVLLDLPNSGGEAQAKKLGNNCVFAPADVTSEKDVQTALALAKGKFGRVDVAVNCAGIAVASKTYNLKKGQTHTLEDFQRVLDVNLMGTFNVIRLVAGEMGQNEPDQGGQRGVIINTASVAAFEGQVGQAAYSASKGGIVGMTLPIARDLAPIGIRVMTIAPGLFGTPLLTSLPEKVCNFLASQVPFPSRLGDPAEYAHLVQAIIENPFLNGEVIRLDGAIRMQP
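E. coli-expressed His-tagged HADH2 tested at 20 nM in alkaline Tris buffer (pH 9.0); oxidation of 90 uM beta-hydroxybutyryl-CoA with 1 mM NAD+ tracked fluorimetrically for 4 min.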
CRE Fsk mod: CRE-bla signaling modulation under forskolin stimulation; Potency, µM (doses to about 38.2 µM), for inactives: top-dose activity change, negative = inhibition, most hits filed as activators; AID 662; 2.5% of 71,000 active; CHO CRE-bla reporter (cAMP response element driving beta-lactamase), forskolin EC10, beta-lactamase ratio; active = well fitted activation curve with a large enough effect in the signal ratio, with a control signal flat, not every such curve was filed as active; inconclusive = small, poorly fitted or top-dose-only effect, or effect the other way, or a change in a side signal; the % refers to the signal ratio; note: potency is the fitted concentration of half-maximal effect; % of control where 0% means no effect
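Reporter-gene assay: CHO cells with beta-lactamase behind cAMP responsive elements, co-treated with compound and EC10 NKH 477 for 3 hours at 37 degrees Celsius. Activity came from the 460/530 nm CCF4 emission ratio.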
AID923: qHTS Assay for Allosteric/Competitive Inhibitors of Caspase-1: Spectroscopic Profiling in AFC Spectral Region | 1.1% of 75,000 active | compound fluorescence, AFC spectral region (405/520 nm) | Potency, µM (titrated, usually from 57.5 µM), without a hit: top-dose fluorescence increase, actives largely listed as activators; note: potency is the fitted concentration of half-maximal effect; 0% is about no effect
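Compound autofluorescence profiled at 405 nm ex/520 nm em during kinetic caspase 1 run (50 nM enzyme, 5 uM Ac-WEHD-AFC, HEPES pH 7.5, 10 mM DTT). Titration up to 57 uM; baseline from regression intercept, normalized to AFC standard curve.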
A350 autofl: compounds fluorescent in Alexa 350 spectral region | 11% of 59,000 active | Compound autofluorescence, 340/450 nm, Alexa 350 dye-equivalents; stronger effect = higher value | max dye-equivalent concentration, M; in the data active = max dye-equivalent concentration above about 10 nM; inconclusive = mostly about 1.1 nM to 9.6 nM
Numbers without * were called inactive; ! = a repeat was not active; [ ] = another dose, or the depositor's remark. Compounds with a hit are over-represented: about 14% of the library has one in this group of screens. Unless noted, calls come from the whole dose curve; as a rule, active = well fitted curve in the direction sought with a large enough effect; inconclusive = small, poorly fitted or top-dose-only effect, or another doubt; inactive = no such curve, though single readings can be large; an effect the other way counts as inactive or inconclusive.

COc1ccc(-c2nn(-c3ccccc3)cc2C(=O)O)cc1 was read as HSD17B inh -14.3%, HADH2 inhib 10.5%, CRE Fsk mod -5.8% and AID923 -1.8%.
For CSc1ccc2c(c1)N(CCCN(C)C)c1ccccc1S2 the results were HSD17B inh -0.6%[11.4 µM], 4MU fluor inactive, HADH2 inhib 10.8%[11.4 µM], CRE Fsk mod -2.1%[7.6 µM], AID923 -0.1%[11.5 µM] and A350 autofl inactive.
`O=[N+]([O-])c1cccc2c[nH]nc12` gave HSD17B inh 31.6µM*, HADH2 inhib 31.6µM*, CRE Fsk mod 3.3% and AID923 3.3%.
Screening C=C(CC1([C@@H](NP(=O)(c2ccccc2)c2ccccc2)[C@H]2C[C@@H]2CCCC)CC1)c1cccc(OC)c1 returned HSD17B inh -10.7%, HADH2 inhib -4.5%, CRE Fsk mod -2.7% and AID923 3.4%.
O=C(CCCCC(=O)NCc1cccs1)NCc1cccs1 was read as HSD17B inh 2.8%, 4MU fluor inactive, HADH2 inhib 2.0%, CRE Fsk mod -3.4%, AID923 -1.0% and A350 autofl inactive.
CC1CCN(S(=O)(=O)c2ccc3c(c2)CCN3C(=O)CCC(=O)O)CC1 was read as HSD17B inh -3.1%, 4MU fluor inactive, HADH2 inhib 0.7%, CRE Fsk mod inconclusive, AID923 -0.1% and A350 autofl inactive.
Screening CN(C)c1nc(N)nc(CSc2nc3cc(Cl)ccc3o2)n1 returned HSD17B inh -4.3%, 4MU fluor inactive, HADH2 inhib 8.5%, CRE Fsk mod 2.51µM*, AID923 0.5% and A350 autofl inactive.
Cc1cc(N)n(-c2nc(-c3cccnc3)nc3ccccc23)n1 was read as HSD17B inh -28.4%, 4MU fluor inconclusive, HADH2 inhib -4.6%, CRE Fsk mod 7.94µM*, AID923 0.1% and A350 autofl inconclusive.
`CSCC[C@H](NC(=O)Nc1cccc(C(F)(F)F)c1)C(=O)O` gave HSD17B inh 9.5%, 4MU fluor inactive, HADH2 inhib 7.5%, CRE Fsk mod 2.9%, AID923 0.5% and A350 autofl inactive.
`N[C@@H](C(=O)O)c1ccc(C(=O)O)cc1` gave HSD17B inh 3.4%, HADH2 inhib 1.2%, CRE Fsk mod inconclusive and AID923 -1.2%.
Cc1ccc(S(=O)(=O)NC(CC(=O)O)c2ccccc2)cc1 (configuration not stated) was read as HSD17B inh -5.4%, 4MU fluor inactive, HADH2 inhib 7.9%, CRE Fsk mod 1.26µM*, AID923 3.1% and A350 autofl inactive.
`COc1cccc(NC(=O)Nc2cccs2)c1` gave HSD17B inh 25.1µM*, 4MU fluor inactive, HADH2 inhib inconclusive, CRE Fsk mod -24.7%, AID923 0.9% and A350 autofl inactive.
Screening Oc1cnc2ccccc2c1CN1CCOCC1 returned HSD17B inh 31.6µM*, 4MU fluor 2.27e-07M*, HADH2 inhib inconclusive, CRE Fsk mod -3.9%, AID923 4.3% and A350 autofl 2.21e-07M*.
`COCC(=O)Nc1c(C(=O)Nc2cccc(OC)c2)oc2ccccc12` gave HSD17B inh -11.3%, 4MU fluor inactive, HADH2 inhib inactive, CRE Fsk mod 18.1%, AID923 1.4% and A350 autofl inactive.
For CCOC(=O)c1ccccc1NC(=O)C1COc2ccccc2O1 (configuration not stated) the results were HSD17B inh -22.4%, HADH2 inhib -10.6%, CRE Fsk mod inconclusive and AID923 5.2%.
CCN(C(=O)c1cn(C)c(=O)c2cc(OC)c(OC)cc12)c1cc(C)ccc1C was read as HSD17B inh -29.7%, 4MU fluor inactive, HADH2 inhib -2.8%, CRE Fsk mod inconclusive, AID923 -1.5% and A350 autofl inactive.
For Cc1cc(=O)oc2c(C)c(OCC(=O)N(C)C)ccc12 the results were HSD17B inh 31.6µM*, 4MU fluor inconclusive, HADH2 inhib 31.6µM*, CRE Fsk mod 13.5%, AID923 -0.7% and A350 autofl inconclusive.
CC1CCC(C(=O)O)NC1c1cccc(N2CCCC2=O)c1 (configuration not stated) was read as HSD17B inh 3.4%[11.4 µM], HADH2 inhib -7.4%[11.4 µM] and AID923 0.8%[11.5 µM].
`CC(=O)OCC1OC(C#Cc2ccc(Br)cc2)C=CC1OC(C)=O` (configuration not stated) gave HSD17B inh -5.5%[11.4 µM], HADH2 inhib -16.4%[11.4 µM] and AID923 3.4%[11.5 µM].
`Cc1cccc(N2CCN(c3nc4ccccc4n4cnnc34)CC2)c1C` gave HSD17B inh inconclusive, HADH2 inhib -0.6%, CRE Fsk mod 8.2% and AID923 0.6%.
Screening NCCC[C@@H](CC(=O)N[C@@H]1CCCC[C@H]1C(=O)N[C@H](CC(=O)N[C@@H](CCC(=O)O)CC(=O)O)Cc1c[nH]c2ccccc12)NC(=O)C[C@H](Cc1c[nH]c2ccccc12)NC(=O)[C@@H]1CCCC[C@H]1N returned HADH2 inhib 4.5% and CRE Fsk mod -21.3%.
`CN(C)CCCN1c2ccccc2Sc2ccc(C(F)(F)F)cc21` gave HSD17B inh 0.4%, 4MU fluor 6.6e-08M*!, HADH2 inhib 7.1%[25.6 µM], CRE Fsk mod -8.8%[17.1 µM], AID923 0.5% and A350 autofl inconclusive.
For Cc1noc(C)c1-c1nc(Nc2ccc(F)cc2)c2ccccc2n1 the results were HSD17B inh inactive, 4MU fluor inconclusive, HADH2 inhib 12.6µM*, CRE Fsk mod 15.5%, AID923 2.0% and A350 autofl inconclusive.
CCCCn1c2c(c(=O)n(C)c1=O)C(c1ccc(OC)cc1)N1CCCCCC1=N2 (configuration not stated) was read as HSD17B inh 1.0%, 4MU fluor 2.47e-08M*, HADH2 inhib -8.2%, CRE Fsk mod 10.3%, AID923 -0.2% and A350 autofl 2.57e-08M*.
For COc1ccc(N2CCN(C(=O)CN3C(=O)C4CC=CCC4C3=O)CC2)cc1 (configuration not stated) the results were HSD17B inh 25.1µM*, 4MU fluor 3.17e-07M*, HADH2 inhib -22.1%, CRE Fsk mod 2.0%, AID923 -0.4% and A350 autofl 4e-07M*.
O=C1C=CC2=C3c4cc(O)c(O)cc4C[C@]3(O)COC2=C1 was read as HSD17B inh 15.8µM* and AID923 3.8%.
Screening CNc1nc(-c2ccc(C(=O)N(C)C)cc2)nc2ccccc12 returned HSD17B inh -10.7%, 4MU fluor inactive, HADH2 inhib inconclusive, CRE Fsk mod inconclusive, AID923 0.3% and A350 autofl inactive.
`COc1ccc(NC(=O)c2oc3ccccc3c2NC(=O)COc2ccccc2OC)c(OC)c1` gave HSD17B inh -93.6%, 4MU fluor 8.18e-08M*, HADH2 inhib 11.0%, CRE Fsk mod 3.5%, AID923 -1.3% and A350 autofl 8.46e-08M*.
